Reference: PubChem BioAssay (NCATS)
Results filed as inconclusive are left out. Where a call stands in place of a potency, no number is given. Calls of active or inactive are those of the source. Unless noted, calls follow the shape of the dose curve; as a rule, active = well fitted curve in the direction sought with a large enough effect; inconclusive = small, poorly fitted or top-dose-only effect, or another doubt; inactive = no such curve, though single readings can be large; an effect the other way counts as inactive or inconclusive.

What was measured:
[1] = molecular target: Calcium and integrin-binding protein 1 (Homo sapiens) (UniProt Q99828); assay: Primary qHTS for Identification of Calcium Integrin Binding Protein 1 (CIB1) Competitor (AID 1508620);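 also: GST tagged CIB1 binding a fluorescein labelled alphaIIb integrin peptide tracer; top concentration of the series differs between compounds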
Sequence of Calcium and integrin-binding protein 1 (Homo sapiens) (Q99828 whole entry, looked up): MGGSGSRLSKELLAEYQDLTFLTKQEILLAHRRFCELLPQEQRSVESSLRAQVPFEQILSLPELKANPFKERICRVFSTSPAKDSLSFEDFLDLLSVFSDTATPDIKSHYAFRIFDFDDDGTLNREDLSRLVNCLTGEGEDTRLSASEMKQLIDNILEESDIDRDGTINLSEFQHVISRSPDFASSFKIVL
Outline: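 CIB1-GST (1 uM final) and compound incubated 15 min at room temperature before adding FITC-alphaIIb peptide tracer (100 nM final). Competition for binding read by fluorescence polarization (ex 480, em 540) after another 15 min at room temperature.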

[2] = molecular target: Cytochrome P450 2C9 (Homo sapiens) (UniProt P11712); assay: Cytochrome P450 family 2 subfamily C member 9 (CYP2C9) small molecule antagonists: luciferase biochemical (cell-free) qHTS assay (AID 1645842; active = well fitted curve in the direction sought with a large enough effect in the repeat runs; an effect the other way counts as inactive or inconclusive; also: nearly all actives have a fitted effect of over 55% in size; also: potency is read from the fitted curve at half-maximal effect)
Sequence of Cytochrome P450 2C9 (Homo sapiens) (P11712 whole entry, looked up): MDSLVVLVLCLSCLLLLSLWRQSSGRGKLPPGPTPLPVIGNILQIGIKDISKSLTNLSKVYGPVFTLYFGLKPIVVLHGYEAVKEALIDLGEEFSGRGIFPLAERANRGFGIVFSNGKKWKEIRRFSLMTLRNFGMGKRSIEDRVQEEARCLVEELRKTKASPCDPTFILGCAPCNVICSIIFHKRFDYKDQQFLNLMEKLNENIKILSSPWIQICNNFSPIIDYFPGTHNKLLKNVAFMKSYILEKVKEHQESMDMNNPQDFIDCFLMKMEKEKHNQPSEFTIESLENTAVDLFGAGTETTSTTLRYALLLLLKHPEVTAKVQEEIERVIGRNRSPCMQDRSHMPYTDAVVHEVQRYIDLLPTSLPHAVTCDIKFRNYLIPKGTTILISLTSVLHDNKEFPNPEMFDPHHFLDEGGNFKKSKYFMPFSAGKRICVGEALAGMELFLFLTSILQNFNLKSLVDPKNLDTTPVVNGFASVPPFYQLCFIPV
Outline: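 P450-Glo CYP2C9 system: proluciferin substrate with enzyme in mix containing 0.4% BSA, 10 min at room temperature, then NADPH regeneration solution added and incubated 1 h at 37C. Detection reagent stopped reaction; luminescence read after 20 min as RLU.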

[3] = molecular target: Cytochrome P450 3A4 (Homo sapiens) (UniProt P08684); assay: Cytochrome P450 family 3 subfamily A member 4 (CYP3A4) small molecule antagonists: luciferase qHTS assay (AID 1645841; active = well fitted curve in the direction sought with a large enough effect in the repeat runs; an effect the other way counts as inactive or inconclusive; also: nearly all actives have a fitted effect of over 45% in size)
Sequence of Cytochrome P450 3A4 (Homo sapiens) (P08684 whole entry, looked up): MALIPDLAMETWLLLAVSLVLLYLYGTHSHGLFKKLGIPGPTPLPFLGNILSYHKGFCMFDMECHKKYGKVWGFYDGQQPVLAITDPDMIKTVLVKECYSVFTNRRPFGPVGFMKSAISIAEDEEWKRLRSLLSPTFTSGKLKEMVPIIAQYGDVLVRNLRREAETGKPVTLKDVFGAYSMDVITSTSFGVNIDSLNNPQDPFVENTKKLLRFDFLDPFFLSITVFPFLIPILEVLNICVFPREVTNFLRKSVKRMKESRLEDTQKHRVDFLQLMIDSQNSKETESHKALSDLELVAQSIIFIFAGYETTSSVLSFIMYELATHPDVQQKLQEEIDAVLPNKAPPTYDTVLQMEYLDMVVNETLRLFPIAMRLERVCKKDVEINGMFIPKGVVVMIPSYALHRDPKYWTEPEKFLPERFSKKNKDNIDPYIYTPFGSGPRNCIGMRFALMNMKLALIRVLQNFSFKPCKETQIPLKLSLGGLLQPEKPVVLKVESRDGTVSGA
Outline: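 Luminescent CYP3A4 activity readout: compounds plus enzyme-substrate mix 10 min at room temperature, reaction started with NADPH regenerating system for 1 h, stopped with detection reagent, read after 20 min. Ketoconazole served as control.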

[4] = Primary qHTS for inhibitors of nuclear receptor binding SET domain protein 2 (NSD2) in an isogenic RCH-ACV NSD2 p.E1099K mutant (9B) (AID 1645876); also: nearly all actives have a fitted effect of over 70% in size
[5] = Primary qHTS for inhibitors of nuclear receptor binding SET domain protein 2 (NSD2) in an RCH-ACV wild type WT cells (2C) (AID 1645877); also: nearly all actives have a fitted effect of over 70% in size; also: potency is read from the fitted curve at half-maximal effect
[6] = molecular target: Cytochrome P450 2D6 (Homo sapiens) (UniProt P10635); assay: Cytochrome P450 family 2 subfamily D member 6 (CYP2D6) small molecule antagonists: luciferase biochemical (cell-free) qHTS assay (AID 1645840; active = well fitted curve in the direction sought with a large enough effect in the repeat runs; an effect the other way counts as inactive or inconclusive; also: nearly all actives have a fitted effect of over 55% in size; also: potency is read from the fitted curve at half-maximal effect)
Sequence of Cytochrome P450 2D6 (Homo sapiens) (P10635 whole entry, looked up): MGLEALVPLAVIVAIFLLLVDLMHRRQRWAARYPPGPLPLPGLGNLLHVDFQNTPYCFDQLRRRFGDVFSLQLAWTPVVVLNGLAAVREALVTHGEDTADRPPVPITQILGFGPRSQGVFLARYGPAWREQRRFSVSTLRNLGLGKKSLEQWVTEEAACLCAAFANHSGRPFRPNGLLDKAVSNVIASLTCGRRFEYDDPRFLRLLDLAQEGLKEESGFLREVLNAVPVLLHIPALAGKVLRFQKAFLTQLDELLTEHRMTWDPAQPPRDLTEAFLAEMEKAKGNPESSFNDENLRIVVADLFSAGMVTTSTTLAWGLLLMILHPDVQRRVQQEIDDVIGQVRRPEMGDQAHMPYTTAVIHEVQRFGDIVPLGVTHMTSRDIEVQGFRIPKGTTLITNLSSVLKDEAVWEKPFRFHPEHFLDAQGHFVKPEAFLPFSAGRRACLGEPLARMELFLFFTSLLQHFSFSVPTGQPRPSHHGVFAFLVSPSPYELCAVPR
Outline: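 P450-Glo CYP2D6 system: proluciferin substrate converted by enzyme to luciferin, read by luminescence proportional to activity. Enzyme-substrate mix with compound 10 min at room temperature, then NADPH regeneration 1 h before detection reagent.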

[7] = molecular target: N-terminal Xaa-Pro-Lys N-methyltransferase 1 (Homo sapiens) (UniProt Q9BV86); assay: Confirmatory qHTS for Inhibitors of N-terminal methyltransferase 1 (NTMT1): MTaseGlo Assay (AID 1645874); also: nearly all actives have a fitted effect of over 65% in size; also: potency is read from the fitted curve at half-maximal effect
Sequence of N-terminal Xaa-Pro-Lys N-methyltransferase 1 (Homo sapiens) (Q9BV86 whole entry, looked up): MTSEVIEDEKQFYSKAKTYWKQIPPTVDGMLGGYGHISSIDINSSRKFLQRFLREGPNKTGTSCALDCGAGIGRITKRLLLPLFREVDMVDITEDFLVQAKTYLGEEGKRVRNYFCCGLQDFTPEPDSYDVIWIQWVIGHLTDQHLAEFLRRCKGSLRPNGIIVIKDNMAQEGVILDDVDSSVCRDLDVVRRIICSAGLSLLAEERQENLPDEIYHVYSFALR
Outline: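 MTase-Glo luminescence measured SAH formed by 125 nM NTMT1 from 100 uM SAM and 1 uM SPKRIA peptide over 30 min at room temperature, following 15 min compound preincubation. Percent inhibition against no-enzyme and DMSO controls gave 4-parameter Hill fits.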

SMILES: NCCCCN(Cc1nc2ccccc2[nH]1)[C@H]1CCCc2cccnc21
- Potency [1]: inactive
- Potency [2]: 6.74 µM (active)

SMILES: CCNC(=O)C1CC(F)(c2ccc(CN3CCCC3)c(F)c2)C1 (centres undefined)
- Potency [1]: inactive
- Potency [3]: inactive
- Potency [4]: inactive
- Potency [5]: inactive

SMILES: COc1cnc(-n2cnc(C)n2)c2[nH]cc(C(=O)C(=O)N3CCN(C(=O)c4ccccc4)CC3)c12
- Potency [1]: inactive
- Potency [6]: inactive
- Potency [4]: inactive
- Potency [5]: inactive

SMILES: Cc1ccccc1-n1nc(-c2c(-c3ccc(F)cc3)nn3c2NC[C@@H](CO)C3)ccc1=O
- Potency [1]: inactive
- Potency [2]: 6.74 µM (active)

SMILES: CC1(C)CC=C(c2cnc3ccccc3c2)c2cc(C(=O)Nc3ccc(C(=O)O)cc3)ccc21
- Potency [1]: inactive
- Potency [2]: 21.3 µM (active)

SMILES: CCOC(=O)C(CCc1ccccc1)NC1CCCN2CCCC(C(=O)O)N2C1=O (centres undefined)
- Potency [1]: inactive
- Potency [6]: inactive
- Potency [4]: inactive
- Potency [5]: inactive

SMILES: Cc1ccccc1-c1cc(N2CCN(C)CC2)ncc1N(C)C(=O)C(C)(C)c1cc(C(F)(F)F)cc(C(F)(F)F)c1
- Potency [1]: inactive
- Potency [6]: 15.1 µM (active)
- Potency [4]: inactive
- Potency [5]: inactive

SMILES: COc1cccc(CNc2ccc(S(=O)(=O)Nc3nc4ccccc4s3)cc2)c1O
- Potency [1]: inactive
- Potency [2]: 6.74 µM (active)
- Potency [4]: inactive
- Potency [5]: inactive

SMILES: Cc1cn(-c2cc(NC(=O)c3ccc(C)c(Nc4nccc(-c5cnccn5)n4)c3)cc(C(F)(F)F)c2)cn1
- Potency [1]: inactive
- Potency [2]: 1.51 µM (active)
- Potency [4]: inactive
- Potency [5]: inactive

SMILES: CC(C)(C)NS(=O)(=O)c1ccc(-c2ccc3[nH]nc(N)c3c2)cc1
- Potency [1]: inactive
- Potency [2]: 13.5 µM (active)

SMILES: COC(=O)[C@H](Cc1cccc(C(=N)N)c1)[C@@H](C)NC(=O)c1ccc(-c2cc[n+]([O-])cc2)cc1
- Potency [1]: inactive
- Potency [6]: inactive
- Potency [4]: inactive
- Potency [5]: inactive

SMILES: O=[N+]([O-])c1cc(Cl)ccc1S(=O)(=O)N1CCN(Cc2ccccc2)CC1
- Potency [1]: inactive
- Potency [2]: inactive
- Potency [4]: inactive
- Potency [5]: inactive

SMILES: COc1ccc(OC)c(C2C(C#N)=C(N)Oc3n[nH]c(-c4ccc5ccccc5c4)c32)c1 (centres undefined)
- Potency [1]: inactive
- Potency [6]: 7.56 µM (active)
- Potency [4]: inactive
- Potency [5]: inactive

SMILES: O=C(c1ccc(Cl)c([N+](=O)[O-])c1)N1CCN(c2ccccc2F)CC1
- Potency [1]: inactive
- Potency [6]: inactive
- Potency [5]: 16.3 µM (active)

SMILES: CCc1nn(CCO)c(CC)c1Oc1cc(C#N)cc(C#N)c1
- Potency [1]: inactive
- Potency [6]: inactive
- Potency [4]: inactive
- Potency [5]: inactive

SMILES: Nc1ncnc2c1C(=O)N(c1ccc(C3CCC(CC(=O)O)CC3)cc1)CCO2 (centres undefined)
- Potency [1]: inactive
- Potency [2]: inactive
- Potency [4]: inactive
- Potency [5]: inactive

SMILES: CC[C@H](NC(=O)c1c(O)c(-c2ccccc2)nc2ccccc12)c1ccccc1
- Potency [1]: inactive
- Potency [2]: 16.9 µM (active)
- Potency [4]: inactive

SMILES: Cc1cccc(-c2nn3c(c2-c2ccnc4ccc(C(N)=O)cc24)CCC3)n1
- Potency [1]: inactive
- Potency [6]: inactive
- Potency [4]: inactive
- Potency [5]: inactive

SMILES: CCCCC(=O)N1c2ccccc2NC2=C(C(=O)CCC2)C1c1ccccc1Cl (centres undefined)
- Potency [1]: inactive
- Potency [2]: 12 µM (active)

SMILES: COc1ccnc2[nH]cc(C(=O)C(=O)N3CCN(C(=O)c4ccccc4)CC3C)c12 (centres undefined)
- Potency [1]: inactive
- Potency [6]: 3.01 µM (active)
- Potency [4]: inactive
- Potency [5]: inactive

SMILES: Fc1ccccc1-c1nc2ccn(Cc3ccc(-c4ccc(C(F)(F)F)cc4C(F)(F)F)nn3)cc-2n1
- Potency [1]: inactive
- Potency [2]: 23.9 µM (active)
- Potency [4]: inactive
- Potency [5]: inactive

SMILES: COC(=O)C(CC1CCCC1)c1ccc(S(C)(=O)=O)cc1 (centres undefined)
- Potency [1]: inactive
- Potency [2]: 4.77 µM (active)
- Potency [4]: inactive

SMILES: O=C(NC1Cc2ccccc2N(C[C@@H](O)CO)C1=O)c1cc2cc(Cl)sc2[nH]1 (some centres undefined)
- Potency [1]: inactive
- Potency [2]: 21.3 µM (active)

SMILES: CNC(=O)c1ccc2c(c1)CCO[C@H]2CCN1CCN(c2ccc(C(N)=O)cc2)CC1
- Potency [1]: inactive
- Potency [2]: inactive
- Potency [4]: inactive
- Potency [5]: inactive

SMILES: COc1cc(OC)cc(-c2ccc3c(-c4ccc(F)cc4)[nH]nc3n2)c1
- Potency [1]: inactive
- Potency [2]: 7.56 µM (active)
- Potency [4]: inactive
- Potency [5]: inactive

SMILES: COc1cccc(C(=O)NCCNc2nc3cc(C)cc(C)c3cc2C#N)c1
- Potency [1]: inactive
- Potency [2]: 1.69 µM (active)
- Potency [7]: inactive
- Potency [5]: inactive

SMILES: COc1ccc(-n2c(=O)[nH]c3cc(C(=O)NCc4ccc(Cl)cc4)sc3c2=O)nc1OC
- Potency [1]: inactive
- Potency [2]: 9.52 µM (active)
- Potency [4]: inactive
- Potency [5]: inactive

SMILES: O=C(/C=C/C=C/c1ccc2c(c1)OCO2)N1CCCCC1
- Potency [1]: inactive
- Potency [2]: 10.7 µM (active)

SMILES: Cc1ccc(Nc2nnc(-c3ccc([N+](=O)[O-])cc3)o2)cc1Cl
- Potency [1]: inactive
- Potency [6]: inactive
- Potency [5]: inactive

SMILES: C=Cc1cc2oc(-c3ccc(O)c(F)c3)nc2cc1O
- Potency [1]: inactive
- Potency [7]: 31.6 µM (active)

SMILES: Cc1onc(-c2ccccc2Cl)c1C(=O)N(C)c1ccc(Cl)cc1
- Potency [1]: inactive
- Potency [2]: 13.5 µM (active)
- Potency [4]: inactive
- Potency [5]: inactive
